AmpC inh no detg: blocks E. coli AmpC beta-lactamase in detergent-free assay; 0.52% of 330,000 active; AID 485341; P00811; AmpC nitrocefin hydrolysis, absorbance 480 nm, 0.0001% Triton; Potency, µM (top dose mostly 57.1 µM), inactives show top-dose activity change, negative = inhibition, most hits filed as inhibitors;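 note: plate controls were no compound for no effect and no enzyme for full effect; nearly all actives have a fitted effect of over 20% in size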
Target sequence (P00811 whole entry, looked up): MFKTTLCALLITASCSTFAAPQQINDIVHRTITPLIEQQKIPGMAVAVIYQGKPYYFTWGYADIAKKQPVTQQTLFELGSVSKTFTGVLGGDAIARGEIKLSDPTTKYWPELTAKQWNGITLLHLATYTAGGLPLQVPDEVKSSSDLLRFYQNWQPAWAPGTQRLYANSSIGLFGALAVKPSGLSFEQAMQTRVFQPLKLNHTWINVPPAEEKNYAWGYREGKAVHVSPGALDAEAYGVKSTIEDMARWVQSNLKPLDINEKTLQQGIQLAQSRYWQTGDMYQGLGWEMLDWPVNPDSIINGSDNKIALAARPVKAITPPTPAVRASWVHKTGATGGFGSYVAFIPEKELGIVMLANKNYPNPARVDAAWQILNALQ
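20 mM phosphate pH 7.0 + 0.01% (detergent screen) or 0.0001% Triton X-100; 5.3 nM AmpC reagent; cpd preinc 15 min RT; nitrocefin (800 uM stock) to start; A480 q20 s × 4 min; Activity was normalised to no-enzyme and no-compound control wells.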
AmpC inh detg: inhibitors of E. coli AmpC beta-lactamase with detergent | AmpC hydrolysis of nitrocefin, absorbance 480 nm, 0.01% Triton | Potency, µM (series often up to 114 µM), inactives show at the highest dose activity change, negative = inhibition, actives largely listed as inhibitors | 0.041% of 370,000 active | AID 485294;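 note: 0% = no-compound wells and -100% = no-enzyme wells; nearly all actives have a fitted effect of over 25% in size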
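20 mM phosphate pH 7.0 + 0.01% (detergent screen) or 0.0001% Triton X-100; 5.3 nM AmpC reagent; cpd preinc 15 min RT; nitrocefin (800 uM stock) to start; A480 q20 s × 4 min; Activity was normalised to no-enzyme and no-compound control wells.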
VACV Venus inh: inhibitors of vaccinia virus (Venus reporter) | Vaccinia virus Venus reporter expression, fluorescence | Potency, µM (highest dose often 36.5 µM), without a hit: at the highest dose activity change, negative = inhibition, most hits filed as inhibitors | 0.46% of 330,000 active; calls by dose curve; tested in A549 cells; note: % is set by controls: 0 for no effect and ±100 for the full control effect; nearly all actives have a fitted effect of over 30% in size
Vaccinia mCherry: vaccinia inhibition (mCherry reporter). Vaccinia virus mCherry reporter infection, fluorescence. Potency, µM (highest dose often 36.5 µM), inactives show top-dose activity change, negative = inhibition, most hits filed as inhibitors. 0.63% of 310,000 active. AID 720579; calls by dose curve; tested in A549 cells; note: % is set by controls: 0 for no effect and ±100 for the full control effect; nearly all actives have a fitted effect of over 35% in size
SARS PLP yeast: blocks SARS-CoV papain-like protease in a yeast assay. S. cerevisiae expressing SARS-CoV PLpro, growth rescue. Potency, µM (top dose mostly 32.9 µM), without a hit: at the highest dose activity, positive = growth rescue, usual class: activators. 0.19% of 330,000 active; calls by dose curve; note: 0% is about no effect; nearly all actives have a fitted effect of over 55% in size
* marks the source's active call; other numbers are inactive results; i = inactive; ? = inconclusive; . = not tested or not shown; [ ] = dose if it differs, or a comment. An excerpt weighted towards active compounds, which were near 1.3% of everything screened. Unless noted, calls come from the whole dose curve; as a rule, active = well fitted curve in the direction sought with a large enough effect; inconclusive = small, poorly fitted or top-dose-only effect, or another doubt; inactive = no such curve, though single readings can be large; an effect the other way counts as inactive or inconclusive. Potency is the fitted concentration of half-maximal effect.

SMILES | AmpC inh no detg | AmpC inh detg | VACV Venus inh | Vaccinia mCherry | SARS PLP yeast
N#C/C(=C\c1ccccn1)c1ccccn1 | -12% | 3% | ? | 3.5µM* | 0%
COc1cccc(C2(CC(=O)N3CCCCC3CO)CC(=O)N(C)C2=O)c1 (configuration not stated) | . | . | 7% | -7% | .
Nc1nc(N)c2c(OCc3ccc(C(F)(F)F)cc3)cccc2n1 | . | . | 10µM* | 10µM* | .
Cc1nn(-c2ccc(F)cc2)c(C)c1CNC(=O)c1ccc(-n2cc(NC(=O)c3ccoc3)cn2)cc1 | . | . | -1% | -3% | .
Cc1cc(Nc2ccccc2)nc(NCc2ccccc2)n1 | 4% | -5% | ? | -31% | -29%
Cc1cc(C(=O)NCc2ccc3c(c2)OCO3)ccc1[N+](=O)[O-] | -26% | 5% | . | . | -1%
O=C(Cc1coc2ccc3ccccc3c12)Nc1nnc(C2CC2)s1 | -25% | 2% | 13% | 13µM* | 11%
NC1=C(Cl)C(=O)c2ccc(S(N)(=O)=O)cc2C1=O | . | . | 0.5µM* | ? | .
Cc1ccc(CN2C(=O)C(CC(C)C)Nc3ncnc(N4CCN(c5ccccn5)CC4)c32)cc1 (configuration not stated) | 38% | -10% | ? | 28µM* | 3%
O=C(Nc1ccc(Cl)cn1)c1cccc2c(Br)cccc12 | 20µM* | -9% | . | . | 0%
Cc1cc(C(C)(C)C)cc(C)c1CCNC(=O)c1ccc[n+]([O-])c1 | 94% | 1% | 25% | 10µM* | -1%
Oc1cc(-c2nc3ccccc3s2)cc2c1OCCN(Cc1cccn1-c1ncccn1)C2 | . | . | -1% | -13% | .
Cc1ccccc1CS(=O)(=O)c1nnc([C@H](Cc2ccccc2)NC(=O)OC(C)(C)C)o1 | 13µM* | 28µM* | -29% | -23% | -37%
CC1=C(c2ccc(Cl)cc2)S(=O)(=O)NC1=NCc1ccc(C)cc1 | . | 27% | -9% | -10% | .
CC1CN(S(=O)(=O)c2ccc(C(=O)Nc3ccc(S(=O)(=O)Nc4nccs4)cc3)cc2)CC(C)O1 (configuration not stated) | -36% | -9% | -5% | -13% | -5%
COc1ccc(-c2csc3ncnc(N4CCN(S(=O)(=O)c5ccc(C(C)=O)cc5)CC4)c23)cc1 | 32µM* | ? | -27% | ? | -1%
CCN1CCN(c2ccc(NC(=O)c3ccc([N+](=O)[O-])o3)cc2Cl)CC1 | -18% | 6% | ? | 11µM* | 13%
CCCCC(c1nc2ccccc2[nH]1)n1c(=O)c(-c2ccccc2)nc2cc(C)c(C)cc21 (configuration not stated) | . | . | 1% | 0% | .
Cc1c(C(=O)NCc2ccco2)cnn1-c1ncc2c(n1)-c1ccccc1CC2 | . | . | -28% | -15% | .
Cc1cc(N2CCOCC2)ccc1/C=C\[N+](=O)[O-] | -9% | -2% | 10µM* | ? | -82%
Cc1cc(Br)ccc1NC(=O)COC(=O)c1ccccc1OCC(=O)N(C)C | . | . | -3% | 3% | .
Cc1nc2ccccc2n1/N=C/c1ccc([N+](=O)[O-])o1 | . | . | 11µM* | 7.9µM* | .
CN(CC(=O)Nc1ccccc1Br)C(=O)c1ccccc1OCc1ccc(Cl)cc1 | . | . | -35% | 0.1µM* | .
O=C(Nc1ccccc1)c1cc(-n2cnnc2)ccc1Cl | -14% | 9% | . | . | 10µM*
Cn1c2ccccc2c2cc(/C=N/NC(=O)c3ccc(O)cc3O)ccc21 | -46% | -9% | . | . | -2%
SMILES | AmpC inh no detg | AmpC inh detg | VACV Venus inh | Vaccinia mCherry | SARS PLP yeast
Cc1ccc(C(=O)N/C(=C\c2ccccc2F)c2nc(=S)[nH][nH]2)cc1 | 25µM* | -2% | 1% | ? | 0%
O=C(N[C@@H]1C/C=C\C[C@@H](CC(=O)N(CCO)Cc2ccccc2)C(=O)NCCOC1=O)OCC1c2ccccc2-c2ccccc21 | 189% | . | -21% | -1% | 2%
O=C(N/N=C\c1ccc(Sc2ccccn2)o1)c1cccc(F)c1 | -49% | -11% | . | . | -7%
COc1ccccc1-c1nnc(SCC(=O)NC2CCCCC2)o1 | -25% | -13% | ? | 11µM* | -4%
COc1cc(/C=N/NC(=O)C(Cc2c[nH]c3ccccc23)NC(=O)OCC(C)C)cc([N+](=O)[O-])c1O (configuration not stated) | -52% | -17% | -16% | -19% | 10%
Cc1ccccc1NC1=C(Cl)C(=O)OC1OC(=O)c1ccccc1C (configuration not stated) | 10µM* | 20µM* | ? | ? | -13%
Cc1ccc(C(=O)Nc2cccc(C(F)(F)F)c2)cc1NC(=O)c1c[nH]c2cc(C(F)(F)F)ccc2c1=O | -14% | . | -8% | -11% | -5%

Compound activity (PubChem)
